For 40 compounds, Potency results are on record in PubChem BioAssay (Tox21).

Results filed as inconclusive are left out. Entries that show only a call come without a potency. Calls of active or inactive are those of the source. Calls follow the shape of the full dose curve.

Peroxisome proliferator-activated receptor delta (Homo sapiens), sequence (Q03181 whole entry, looked up): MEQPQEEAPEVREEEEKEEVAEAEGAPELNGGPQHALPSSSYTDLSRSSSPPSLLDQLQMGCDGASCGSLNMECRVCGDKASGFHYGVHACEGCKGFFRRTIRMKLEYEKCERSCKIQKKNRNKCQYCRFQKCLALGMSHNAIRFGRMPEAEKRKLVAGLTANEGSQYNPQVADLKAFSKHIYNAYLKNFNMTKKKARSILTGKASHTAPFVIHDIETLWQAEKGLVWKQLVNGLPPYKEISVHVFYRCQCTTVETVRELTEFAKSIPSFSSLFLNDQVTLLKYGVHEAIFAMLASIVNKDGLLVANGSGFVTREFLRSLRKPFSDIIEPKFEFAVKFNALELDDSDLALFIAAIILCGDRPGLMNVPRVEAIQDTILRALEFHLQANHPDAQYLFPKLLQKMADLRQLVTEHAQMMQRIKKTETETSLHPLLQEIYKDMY

The assay concerns the target Peroxisome proliferator-activated receptor delta (Homo sapiens) (UniProt Q03181). As to the kind of experiment: qHTS assay to identify small molecule agonists of the peroxisome proliferator-activated receptor delta (PPARd) signaling pathway (AID 743212). Particulars: HEK293H PPARd-UAS-bla, beta-lactamase FRET ratio, 17 h; series mostly up to 62.6 µM. The source says:
U.S. Tox21 Program National Center for Advancing Translational Sciences [NCATS] NIH Chemical Genomics Center [NCGC] U.S. Environmental Protection Agency [EPA] National Institutes of Environmental Health Sciences [NIEHS] National Toxicology Program [NTP] U.S. Food and Drug Administration [FDA] Tox21 Assay Overview: The peroxisome proliferator-activated receptors (PPARs) are lipid-activated transcription factors of the nuclear receptor superfamily with three distinct subtypes namely PPAR alpha, PPAR delta (PPARd) and PPAR gamma. All these subtypes heterodimerizes with Retinoid X receptor (RXR) and have different physiological functions. […] To identify the compounds that activate PPAR-delta signaling, GeneBLAzer PPAR delta UAS-bla HEK293H cell line (Invitrogen, Carlsbad, CA, USA) containing a beta-lactamase reporter gene under the control of an Upstream Activator Sequence (UAS) was used to screen the Tox21 compound library.
Tox21 Assay Protocol Summary: PPARd-bla cells were dispensed at 3000 cells/6uL/well in 1536-well black wall/clear bottom plates using a Multidrop Combi (Thermo Fisher Scientific, Waltham, MA) dispenser. After the assay plates were incubated at 37 C and 5% CO2 for 5 h, 23 nL of compounds dissolved in DMSO, positive controls or DMSO only was transferred to the assay plate by a Pintool station (Kalypsys, San Diego, CA). The assay plates were incubated at 37C for 17 h. After 1 uL of LiveBLAzerTM B/G FRET substrate was added using a Bioraptr Flying Reagent Dispenser (FRD) workstation (Beckman Coulter, Indianapolis, IN, USA), the plates were incubated at room temperature for 2 h, and fluorescence intensity was measured by an Envision plate reader (PerkinElmer, Shelton, CT).
(In qHTS, concentration-response curves come from the screen itself.)
As for `COc1ccc(/C=C/c2cc(OC)cc(=O)o2)cc1`, the Potency entry was “inactive”.
For `C[Si](C)(C)O[Si](C)(C)O[Si](C)(C)C` the value was “inactive”; for `O=C1c2ccccc2C(=O)C1c1ccc2cc(S(=O)(=O)O)cc(S(=O)(=O)O)c2n1`, “inactive”.
The same measure for `O=C(O)CCc1nc2ccccc2[nH]1`: “inactive”; for `Cc1cc(SC2=C(O)C[C@@](CCc3ccc(N)cc3)(C(C)C)OC2=O)c(C(C)(C)C)cc1CO`: “inactive”; for `O=C(O)c1ccc2c(c1)nc(C(=O)NC1CCN(C3CC3)CC1)n2Cc1cc(-c2ccc(Cl)s2)on1`: “inactive”.
For `CCC(CC)C(=O)O` the value was “inactive”; for `O=C1c2ccccc2C(=O)c2c1ccc(O)c2O`, “inactive”.
Regarding `CCC(C)CCCC(C)(C)O` (stereo not given), the Potency entry was “inactive”.
The same measure for `Cc1cc(N)n(-c2ccccc2)n1`: “inactive”; for `O=C(OC1C[C@H]2CC[C@@H](C1)[N+]21CCCC1)C(O)(c1ccccc1)c1ccccc1` (stereo not given in full): “inactive”.
In the case of `CCCCCCCCC(=O)OCC(C)OC(=O)CCCCCCCC` (stereo not given), the Potency result is “inactive”.
The same measure for `O=c1[nH][nH]c2ccccc12`: “inactive”; for `CC(C)(C)c1ccc(CCC=O)cc1`: “inactive”; for `C=C[Si]1(C)O[Si](C)(C=C)O[Si](C)(C=C)O[Si](C)(C=C)O1` (stereo not given): “inactive”.
For the compound `O=Cc1ccc([N+](=O)[O-])cc1`, the Potency entry is “inactive”.
Turning to `NC(=O)c1ccccc1C(N)=O`, the Potency result is “inactive”.
The same measure for `CC(CN=Cc1ccccc1O)N=Cc1ccccc1O` (stereo not given): “inactive”; for `C[C@H]1C[C@H]2[C@@H]3CCC4=CC(=O)C=C[C@]4(C)[C@@]3(F)[C@@H](O)C[C@]2(C)[C@@]1(O)C(=O)COP(=O)(O)O`: “inactive”; for `Nc1cccc2c(=O)[nH][nH]c(=O)c12`: “inactive”.
The same measure for `O=C1c2ccccc2C(=O)C1c1ccc2ccccc2n1`: “inactive”; for `CCCC(=O)OCc1ccccc1`: “inactive”; for `CC(C)Cc1nccs1`: “inactive”.
For `CC(CCl)OC(C)CCl` (stereo not given), the Potency result was “inactive”.
Consider `O=C(O)c1ccccc1[N+](=O)[O-]`, for which the Potency result was “inactive”.
For `N#Cc1ccc(CC(=O)c2cccc(C(F)(F)F)c2)cc1` the value was “inactive”.
The same measure for `CCOc1cc(OCC)c(C(C)=O)cc1OCC`: “inactive”.
Take `CC(C)(C)NCC(O)COc1ccc(NC(=O)NC2CCCCC2)cc1` (stereo not given): the Potency result was “inactive”.
The same measure for `Cc1cc(C)n(CO)n1`: “inactive”.
The same measure for `CCCCCCCCCCCCN1CCOCC1`: “inactive”; for `O=C(OCCOCCOCCOC(=O)c1ccccc1)c1ccccc1`: “inactive”; for `CCc1cnc(C(=O)O)c(C(=O)O)c1`: “inactive”.
For `CC(=O)Nc1cccc(N)c1` the value was “inactive”; for `CC(C)CC(C)(C)C`, “inactive”; for `CCOc1ccc2c(c1)C(C)CC(C)(C)N2` (stereo not given), “inactive”.
Consider `C=Cc1ccc(C=C)cc1`, for which the Potency result was “inactive”.
Turning to `Cc1nc2sccn2c(=O)c1CCN1CCC(=C(c2ccc(F)cc2)c2ccc(F)cc2)CC1`, the Potency entry was “inactive”.
For `SCCOCCOCCS` the value was “inactive”.
For `Sc1nc(S)nc(S)n1` the value was “inactive”; for `CC(O)C(C)O` (stereo not given), “inactive”.
